According to PubChem BioAssay (NCI):
The panel holds about 83,000 compounds, 20% with a hit somewhere; the sample as a whole holds those more often.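 A percent growth of 40 corresponds to 60% growth inhibition; 0 means no net growth; -100 means all cells died. Active threshold: below 10.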 Values without a mark were called inactive. The source made the active and inactive calls.

Experiments:
Experiment in all cases: NCI-60 one-dose screen, 48 h (100 = growth as untreated, 0 = no growth, -100 = all killed)
Conditions in all cases: 10 µM
T-47D breast = tested on: T-47D breast
BT-549 breast = tested on: BT-549 breast
MDA-MB-435 melanoma = tested on: MDA-MB-435 melanoma
SW-620 colon = tested on: SW-620 colon
MCF7 breast = tested on: MCF7 breast
HCT-116 colon = tested on: HCT-116 colon
HCC-2998 colon = tested on: HCC-2998 colon
KM12 colon = tested on: KM12 colon
MDA-MB-468 breast = tested on: MDA-MB-468 breast

| Structure (SMILES) | growth (T-47D breast) | growth (BT-549 breast) | growth (MDA-MB-435 melanoma) | growth (SW-620 colon) | growth (MCF7 breast) | growth (HCT-116 colon) | growth (HCC-2998 colon) | growth (KM12 colon) | growth (MDA-MB-468 breast) |
| --- | --- | --- | --- | --- | --- | --- | --- | --- | --- |
| CN(C)c1nc(NCCNS(=O)(=O)c2ccc(C(=O)/C=C/c3ccccc3)cc2)nc(Nc2ccc(F)cc2)n1 | 25.6% | 24.9% | 4.21% (active) | -4.39% (active) | -82.8% (active) | -53% (active) | -75.7% (active) | -78.4% (active) | 1.47% (active) |
| C#CCNC(=O)[C@]12CCC(C)(C)C[C@H]1C1=CC[C@@H]3[C@@](C)(CCC#N)[C@H](C(=C)C)CC[C@@]3(C)[C@]1(C)CC2 | 28% | 75.6% | 72.2% | 74.1% | 34% | 27.2% | 75.4% | 54.8% | 34.7% |
| COc1ccc(NC(=O)CSc2nnc(-c3ccc4nc(-c5ccc(Cl)cc5)[nH]c4c3)o2)cc1 | 96.7% | 29.9% | -7.51% (active) | 1.97% (active) | 17.1% | 23.2% | 111% | 60.4% | 90.8% |
| CN1CCN(c2ccc(Nc3nc(NCCNC(=O)c4ccc(C(F)(F)F)cc4)c4sccc4n3)cc2)CC1 | -6.48% (active) | -13.9% (active) | -95.2% (active) | 4.68% (active) | -44.4% (active) | 15.2% | -22.5% (active) | 31.4% | 5.65% (active) |
| COc1ccc(C(=O)/C=C/c2cc(C(F)(F)F)cc(C(F)(F)F)c2)cc1S(N)(=O)=O | -59.8% (active) | -65.8% (active) | -69.2% (active) | -58% (active) | -72.5% (active) | -59.1% (active) | -98.3% (active) | -75.4% (active) | -95.2% (active) |
| Cc1nc(Nc2nc(C)c3ccc(OCCN4CCOCC4)cc3n2)[nH]c(=O)c1C | -10.5% (active) | -74.2% (active) | -50.8% (active) | 8.56% (active) | 0.281% (active) | 6.7% (active) | -72.8% (active) | 6.49% (active) | -72.8% (active) |
| CN1CCN(c2ccc(Nc3nc(N4CCN(S(=O)(=O)c5ccc(Cl)cc5)CC4)c4sccc4n3)cc2)CC1 | -34.4% (active) | 64.6% | -100% (active) | -52.2% (active) | -83.5% (active) | -49.9% (active) | -8.56% (active) | -15.3% (active) | -96.7% (active) |
| Cc1noc2c(Cc3ccc([N+](=O)[O-])cc3)nn(CC(=O)N/N=C/c3ccc(Cl)cc3)c(=O)c12 | 43.8% | 56% | 76.3% | 68.2% | 52.5% | 21.7% | 70.7% | 69.7% | 5.37% (active) |
| O=C(O)CCCCCCCCCCN1C(=O)/C(=C/c2cnc(-c3ccc(Cl)cc3)s2)SC1=S | 47.2% | -17.1% (active) | 49% | 27.6% | 27.1% | 4.89% (active) | 82.4% | 14% | 52.3% |
| CC(C)NC(=O)c1cc(-c2ccc(NC(=O)Nc3ccc(N4CCN(C)CC4)c(C(F)(F)F)c3)cc2)nc2cccnc12 | -16.6% (active) | -95.5% (active) | -96.5% (active) | -64.6% (active) | -75.6% (active) | -90.6% (active) | -97.9% (active) | -83.6% (active) | -90.9% (active) |
| Cc1ccc(C(=O)CSc2nnc(-c3c[nH]c4ccccc34)n2-c2ccccc2)cc1 | 46.7% | 22.4% | 38.6% | 19% | 12.5% | 7.68% (active) | 66.4% | 51% | 48% |
| O=C(CSc1nnc(-c2ccc3nc(-c4ccccc4)[nH]c3c2)o1)Nc1ccc(Br)cc1 | 62.8% | 95.9% | 63.4% | 2.94% (active) | 28.4% | 19.1% | 90.2% | 53.9% | 83.2% |
| COc1ccc(-c2cc(-c3cc(C(=O)c4ccc(Br)cc4)n4ccc(C)cc34)nc(N)c2C#N)cc1 | 82.8% | 104% | 92.7% | 92.3% | 79.1% | 73.8% | 103% | 82.1% | 24.3% |
| Clc1ccc2c(N/N=C/c3c[nH]c4ccc(Br)cc34)ccnc2c1 | -54.6% (active) | -79.5% (active) | -77.3% (active) | 2.03% (active) | -56.8% (active) | -10.3% (active) | -92.5% (active) | -81.7% (active) | -94.2% (active) |
| Cc1noc2c(Cc3ccccc3)nn(CC(=O)N/N=C/c3ccc(F)cc3)c(=O)c12 | 12.6% | 64.1% | 71.1% | 79.9% | 61.7% | 35% | 67.1% | 86.2% | 85.4% |
